According to PubChem BioAssay (NCATS):
Records with an inconclusive call do not appear. A number with no mark means an inactive call. Calls come from the whole dose curve; as a rule, active = well fitted cell-killing curve with a large enough effect; inconclusive = small, poorly fitted or top-dose-only effect, or effect the other way; inactive = flat fitted curve, though single readings scatter.

assay: S16 Schwann cell viability assay (CellTiter-Glo assay) (AID 624031); conditions: S16 rat Schwann cells viability, 24 h; series mostly up to 57.5 µM; activity change, negative = cytotoxicity: at the top concentration;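 note: cellular ATP luminescence as a viability measure; plate controls were DMSO-treated cells for no effect and cell-free wells for full effect; nearly all actives have a fitted effect of over 70% in size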
Outline: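 Native S16 rat Schwann cells in DMEM/10% FBS without phenol red were incubated overnight, then exposed to compounds for 24 h at 37 °C/5% CO2. Viability was read as ATP luminescence (CellTiter-Glo), normalized to no-cell wells and DMSO (0%).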

Row | SMILES | activity change, negative = cytotoxicity
1 | O=c1c(-c2ccc(O)cc2)coc2cc(O)cc(O)c12 | 4.54%
2 | CC(C)C(=O)Nc1ccc([N+](=O)[O-])c(C(F)(F)F)c1 | 0%
3 | CN(C)CCOC(c1ccccc1)c1ccccc1 | 8.17%
4 | Cn1c(=O)c2[nH]cnc2n(C)c1=O | 8.65%
5 | NS(=O)(=O)c1cc2c(cc1Cl)NCNS2(=O)=O | -5.46%
6 | COc1ccc2[nH]cc(CCNC(C)=O)c2c1 | 2.77%
7 | CC(=O)OCC(CCn1cnc2cnc(N)nc21)COC(C)=O | 16%
8 | NCCS(=O)(=O)O | -4.37%
9 | Cn1c(=O)c2c(ncn2C)n(C)c1=O | 2.87%
10 | Clc1ccc(C(c2ccccc2Cl)C(Cl)Cl)cc1 (stereo not drawn) | -1.17%
11 | Cc1ccc(-c2cc(C(F)(F)F)nn2-c2ccc(S(N)(=O)=O)cc2)cc1 | 3.48%
12 | Nc1c2c(nc3ccccc13)CCCC2 | 16.4%
13 | Cc1cn([C@H]2C=C[C@@H](CO)O2)c(=O)[nH]c1=O | 3.75%
14 | N[C@@H](Cc1c[nH]c2ccc(O)cc12)C(=O)O | -4.67%
15 | CC(COc1ccccc1)N(CCCl)Cc1ccccc1 (stereo not drawn) | -6.83%
16 | C[C@](N)(Cc1ccc(O)c(O)c1)C(=O)O | 10.3%
17 | CCOC(=O)C(C)(C)Oc1ccc(Cl)cc1 | -4.7%
18 | CC(C)(Oc1ccc(C2CC2(Cl)Cl)cc1)C(=O)O (stereo not drawn) | 6.93%
19 | O=C(CCCN1CCC(O)(c2ccc(Cl)cc2)CC1)c1ccc(F)cc1 | -14.9%
20 | Cc1cn([C@H]2C[C@H](N=[N+]=[N-])[C@@H](CO)O2)c(=O)[nH]c1=O | 1.97%
21 | CC(C)Cc1ccc(C(C)C(=O)O)cc1 (stereo not drawn) | 6.5%
22 | Cc1ccc(C(=O)Nc2ccc(S(=O)(=O)O)c3cc(S(=O)(=O)O)cc(S(=O)(=O)O)c23)cc1NC(=O)c1cccc(NC(=O)Nc2cccc(C(=O)Nc3cc(C(=O)Nc4ccc(S(=O)(=O)O)c5cc(S(=O)(=O)O)cc(S(=O)(=O)O)c45)ccc3C)c2)c1 | 0%
23 | CC(C)NCC(O)c1ccc(O)c(O)c1 (stereo not drawn) | -0.965%
24 | CN(Cc1cnc2nc(N)nc(N)c2n1)c1ccc(C(=O)N[C@@H](CCC(=O)O)C(=O)O)cc1 | 0.0835%
25 | CS(=O)(=O)Nc1ccc([N+](=O)[O-])cc1Oc1ccccc1 | -2.14% [at 25.7 µM]
26 | Cn1cnc2c1c(=O)[nH]c(=O)n2C | 0.95%
27 | CCC1(c2ccccc2)C(=O)NCNC1=O | 5.3%
28 | O=c1[nH]cc(F)c(=O)[nH]1 | -5.05%
